High-throughput results as filed in PubChem BioAssay.
Peg3 prom inh – reduces Peg3 promoter-driven luciferase expression in HeLa. HeLa PEG-Prom luciferase reporter, luminescence, overnight. inhibition, % at 20 µM. hit rate 1.7% among 360,000;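 active = inhibition of at least 50% at 20 µM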
KKLEB cytotox – CF airway cell cytotoxicity counter-screen; KKLEB CF airway cells viability, ATPlite luminescence, overnight; active compounds read low; cells stimulated with P. aeruginosa culture filtrate; activity change (cytotoxicity), % at 5 µM; hit rate 0.36% among 360,000;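 active = corrected activity change at or below -50% at 5 µM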
MITF TRPM1 inh – MITF TRPM1 promoter inhibition in SK-MEL-5 cells. SK-MEL-5 TRPM1 promoter luciferase, 24 h. inhibition, % at 12.5 µM. hit rate 0.83% among 330,000;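 active = mean inhibition across replicates of 60% or more, whatever share of single replicates reaches that level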
CF NFkB block – inhibitors of cystic fibrosis induced NF-kB; KKLEB NF-kB-GFP reporter, PAF-induced, GFP fluorescence overnight; inhibition, % at 5 µM; hit rate 0.86% among 360,000; AID 588850;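 active = at least 50% inhibition at 5 µM, scaled per plate between neutral and stimulator controls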;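 also: PAF is a Pseudomonas aeruginosa culture filtrate used as stimulus; plate controls were PAF-stimulated DMSO wells for no effect and unstimulated DMSO wells for full effect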
CHOP inh – blocks CHOP induction under ER stress; CHO-K1 CHOP-promoter luciferase, tunicamycin-induced, 15-18 h; inhibition, % at 10 µM; hit rate 3.8% among 220,000;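 active = compounds that reduced the stress-induced luciferase reporter signal by more than about 70% of percent inhibition, limit read from the data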;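 also: 0% = tunicamycin plus vehicle and 100% = wells without tunicamycin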
HIF-2a block – blocks HIF-2a reporter activity; 786-0 RCC cells HIF-2a reporter, luciferase luminescence, overnight; inhibition, % at 18.8 µM; hit rate 0.72% among 360,000; AID 624352;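 active = inhibition of the luminescence signal of 40% or more relative to plate controls, in a single-dose primary screen at 18.75 µM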
Mdm2-MdmX confirm – confirmation of inhibitors of human Mdm2/MdmX interaction, set 2. AID 504601. SaOS-2 split-luciferase Mdm2/MdmX complementation, luminescence. hit rate 99% among 740. inhibition, % at 8 µM. shares compounds with HIF-2a block;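 active = mean inhibition of the luminescence signal across two replicates at or above 26 percent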
Target sequence (O15151 whole entry, looked up): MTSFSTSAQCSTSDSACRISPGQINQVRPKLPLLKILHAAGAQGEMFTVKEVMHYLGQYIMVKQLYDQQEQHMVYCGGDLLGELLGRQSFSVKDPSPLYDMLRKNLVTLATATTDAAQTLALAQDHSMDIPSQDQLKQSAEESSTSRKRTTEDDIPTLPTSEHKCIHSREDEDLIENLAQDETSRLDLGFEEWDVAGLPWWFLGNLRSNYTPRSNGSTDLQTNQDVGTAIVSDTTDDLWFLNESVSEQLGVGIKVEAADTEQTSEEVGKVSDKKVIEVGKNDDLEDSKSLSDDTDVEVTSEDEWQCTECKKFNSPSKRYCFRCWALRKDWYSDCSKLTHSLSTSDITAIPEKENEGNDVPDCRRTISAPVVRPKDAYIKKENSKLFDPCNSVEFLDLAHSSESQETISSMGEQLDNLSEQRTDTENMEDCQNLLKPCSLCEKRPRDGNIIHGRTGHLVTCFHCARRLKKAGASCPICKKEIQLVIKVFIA
Target sequence (Q00987 whole entry, looked up): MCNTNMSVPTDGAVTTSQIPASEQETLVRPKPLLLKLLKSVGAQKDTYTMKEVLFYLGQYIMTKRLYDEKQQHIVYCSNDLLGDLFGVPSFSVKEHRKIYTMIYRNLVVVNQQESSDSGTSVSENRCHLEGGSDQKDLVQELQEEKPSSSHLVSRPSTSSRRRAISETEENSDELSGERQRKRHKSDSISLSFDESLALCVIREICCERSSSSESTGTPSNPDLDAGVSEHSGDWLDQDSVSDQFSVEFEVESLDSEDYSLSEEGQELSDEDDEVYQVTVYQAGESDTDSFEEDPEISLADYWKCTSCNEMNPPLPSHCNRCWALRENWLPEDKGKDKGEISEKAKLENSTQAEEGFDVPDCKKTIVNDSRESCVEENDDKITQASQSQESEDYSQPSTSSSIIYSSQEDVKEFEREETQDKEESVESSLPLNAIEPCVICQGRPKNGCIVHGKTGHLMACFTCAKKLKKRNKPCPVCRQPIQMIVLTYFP
HIF-2a inh conf – HIF-2a inhibition, single concentration confirmation; hit rate 56% among 1,800; inhibition, % at 18.8 µM; 786-0 RCC cells, HIF-2a luciferase reporter luminescence, overnight; AID 651580; shares compounds with HIF-2a block;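 active = mean inhibition across four replicates of at least 40 percent at the single tested concentration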
HIF-1a counter – HIF-1a inhibition counter-screen for HIF-2a hits; inhibition, % at 18.8 µM; hit rate 72% among 1,800; shares compounds with HIF-2a block; MiaPaCa-2 HIF-1a luciferase reporter, desferoxamine, overnight;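 active = mean inhibition of the reporter signal across four replicates at the single tested dose of 50% or more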
* hit, by the source's call; . = no result given. The list is not random: actives were taken first. Their share in the collection is about 4.3%.

SMILES | Peg3 prom inh | KKLEB cytotox | MITF TRPM1 inh | CF NFkB block | CHOP inh | HIF-2a block | HIF-2a inh conf | HIF-1a counter | others
CCN(CC)CCNC(=O)c1ccc(NC(=O)c2ccc3c(c2)CCC3)cc1 | -43 | -15 | -62 | 21 | . | -120 | . | .
Cc1cc(C)n(C(=O)/C(C#N)=N/Nc2cc(Cl)cc(Cl)c2)n1 | 34 | -62* | 32 | 57* | 35 | 5 | . | . | Mdm2-MdmX confirm=95*
CCc1nnc(NS(=O)(=O)c2ccc(NC(=O)c3ccc(C#N)cc3)cc2)s1 | 9 | 2 | -1 | -3 | . | 10 | . | .
CCCN1Cc2cccc(C(=O)NC(CC(=O)OCC)c3ccc(OCC)c(OC)c3)c2C1=O (stereo not given) | 13 | -1 | 7 | 2 | -4 | 13 | . | .
NC(=O)c1ccc(NC(=O)COC(=O)C2CCN(S(=O)(=O)c3cccs3)CC2)cc1 | -13 | 1 | 6 | 0 | . | 6 | . | .
CCOC(=O)Cc1csc(N/N=C/c2ccc(C(F)(F)F)cc2)n1 | -53 | -2 | 13 | 13 | 63 | 58* | 58* | 17
O=C(Cn1nnc(-c2ccncc2)n1)N1CCc2ccccc21 | 20 | -6 | 1 | 8 | 10 | 5 | . | .
COC(=O)c1cc(=O)n(Cc2cccs2)c(=NCc2cccs2)s1 | 39 | -26 | 1 | 25 | 30 | 2 | . | .
Cc1ccc(NC(=S)NNc2ncc(C(F)(F)F)cc2Cl)cc1 | 26 | 6 | 30 | 2 | 57 | 69* | 82* | 41
CCN(CC)C(=O)c1ccc2nc3ccccc3nc2c1 | -71 | 9 | 51 | -10 | -22 | -76 | . | .
CCc1ccc(-c2nc(NC(=O)c3ccc(OCC(=O)Nc4ccc(F)cc4)c(OC)c3)sc2C)cc1 | 11 | 0 | -1 | -12 | 27 | 8 | . | .
COC(=O)c1ccc(Cn2c(C)c(C(=O)Nc3cccc(Oc4ccccc4)c3)sc2=O)o1 | 20 | 10 | . | -12 | . | -5 | . | .
Cc1cc(C)nc(NC(=O)/C=C/c2ccccc2Cl)n1 | -98 | -4 | -13 | 5 | 15 | -137 | . | .
C/C(=N\N=C(N)N)c1cc(Cl)ccc1Cl | 7 | 9 | 11 | -3 | 25 | 11 | . | .
O=C1c2ccccc2-c2nc3ccccc3nc21 | -215 | 16 | -31 | -30 | 29 | -258 | . | .
O=C(OCCc1cc2ccccc2c(=O)o1)N1CCOCC1 | -66 | 12 | -20 | 4 | . | -103 | . | .
CCCC(=O)NC(c1ccccc1OC)c1ccc2cccnc2c1O (stereo not given) | 58* | 0 | 81* | 6 | 62 | 25 | . | . | Mdm2-MdmX confirm=87*
Cc1ccc(S(=O)(=O)C(NC(=O)c2ccccc2)=C(Cl)Cl)cc1 | 52* | -6 | 12 | 7 | . | 41* | 13 | 82*
CCOc1ccc(-n2cnc3scc(-c4ccc(OC)c(OC)c4)c3c2=O)cc1 | 17 | 0 | 13 | 13 | 51 | 41* | 15 | 26
CC(=O)N(Cc1ccc(F)cc1)C1=C(NCCc2ccccc2)C(=O)c2ccccc2C1=O | 103* | -55* | 104* | 86* | . | 91* | . | . | Mdm2-MdmX confirm=101*
CC1Nc2ccc(C(=O)NC3CCCCC3)cc2NC1=O (stereo not given) | -7 | -5 | -13 | 3 | . | -9 | . | .
Cc1cccc(C)c1NC(=O)C(C1CC1)n1c(-c2ccc(C(F)(F)F)cc2)nc2ccccc21 (stereo not given) | . | . | . | . | . | -7 | . | .
CCn1c(/C=C/N(C(C)=O)c2ccccc2)[n+](CCCS(=O)(=O)[O-])c2cc(Cl)c(Cl)cc21 | -12 | 5 | 17 | 0 | 17 | 8 | . | .
Cc1ccc(/C=C/C(O)=C2/C(=O)N(C)C3(C)CC2c2ccccc2O3)cc1 (stereo not given) | 39 | -3 | 11 | 15 | -1 | 83* | 37 | 97*
COc1ccccc1-c1cc(C(F)(F)F)nc(S(=O)(=O)CCCC(=O)N2CCCCC2C)n1 (stereo not given) | 110* | -75* | 91* | 92* | . | 91* | 91* | 107*
SMILES | Peg3 prom inh | KKLEB cytotox | MITF TRPM1 inh | CF NFkB block | CHOP inh | HIF-2a block | HIF-2a inh conf | HIF-1a counter | others
COC(=O)C1=CN(c2cccc(OCc3ccccc3)c2)C(N)=C(C#N)C1c1cccc(F)c1 (stereo not given) | . | . | . | . | . | 0 | . | .
C=C(C(=O)c1ccccc1)C(CC(=O)c1ccccc1)c1ccccc1 (stereo not given) | 100* | -55* | 48 | 52* | -31 | 95* | 57* | 103* | Mdm2-MdmX confirm=102*
COc1ccc2c(c1)cc(C(=O)N[C@@H](CCSC)C(=O)N1CCC[C@H]1C(=O)O)n2C | -4 | 0 | 7 | -16 | . | 0 | . | .
CC(=O)CC1OC(=O)C(Br)=C1NCc1ccccc1 (stereo not given) | 104* | -10 | -21 | 9 | . | 42* | 17 | 76*
O=C(NCc1cccnc1)/C(=C\c1ccc(-c2ccc(Br)cc2)o1)S(=O)(=O)c1ccccc1 | 107* | -56* | 100* | 86* | 106* | 93* | 98* | 106* | Mdm2-MdmX confirm=103*
Cc1cc2cc(C(c3nnnn3Cc3ccccc3)N3CCc4ccccc43)c(=O)[nH]c2cc1C (stereo not given) | 9 | -7 | 13 | 1 | 19 | 6 | . | .
COc1cc(Br)c(/C=C/c2ccc3cccc(O)c3n2)cc1OC | -47 | -3 | -3 | 13 | . | -11 | . | .
Cc1ccc(-n2nnc3c(=O)oc4ccccc4c32)cc1 | 49 | 1 | 52 | 18 | 59 | 52* | 15 | 30
CC(=O)Nc1sc2c(c1-c1nc3ccccc3s1)CCN(C(C)C)C2 | 99* | -31 | 77* | -1 | -2 | 40* | . | . | Mdm2-MdmX confirm=101*
O=[N+]([O-])c1ccc(N=Nc2ncc[nH]2)cc1 | 107* | -7 | 15 | 75* | . | -23 | . | . | Mdm2-MdmX confirm=103*
CCCn1c(N2CCC(Cc3ccccc3)CC2)nc2c1c(=O)[nH]c(=O)n2C | 9 | -12 | 9 | 13 | 50 | 29 | . | .
CC1CC(C)(C)Nc2ccc(OC(=O)c3ccco3)cc21 (stereo not given) | -16 | 5 | 35 | 12 | 38 | 45* | 62* | 71*
O=S(=O)(CCSc1nc2ccccc2s1)c1nc2ccccc2s1 | 58* | -43 | 39 | 73* | 5 | 57* | 25 | 69* | Mdm2-MdmX confirm=103*
